# Test results taken from PubChem BioAssay (EPA / NIEHS).
# Activity calls are given as the source filed them. Rule for the calls: active = hit-call score of the fitted dose curve at least 0.9, where 1 is the maximum; inactive = score below 0.9.
# Read-out: Interleukin-1 alpha (IL1a), IL1A (gene 3552)
# Experiment: BSK_KF3CT_IL1a: BioMAP Diversity Plus: KF3CT Assay for Interleukin-1 alpha (IL1a) Biomarker Activity (AID 2283070)
# Details: primary human keratinocytes with fibroblasts; actives raise or lower the signal
# Summary of the method: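 IL-1a was detected by ELISA 24 h after chemical treatment of a co-culture of human skin keratinocytes and foreskin fibroblasts. Gain or loss of signal was fitted against the DMSO baseline.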
SMILES,AC50,outcome
On1ccccc1=S,10.2 µM (active),–
O=c1[nH]c2ccc(S(=O)CCN3CCC(Cc4ccc(F)cc4)CC3)cc2o1 (stereo not given),–,inactive
O=C(NS(=O)(=O)/C=C/c1ccccc1)c1ccc(F)cc1Cl,–,inactive
COc1ccc(-n2nc(C(F)F)cc2-c2ccc(S(C)=O)cc2)cc1 (stereo not given),–,inactive
CCCN(C1CCN(C(=O)C2CCNCC2)CC1)[C@@H]1CCc2ccc(OC)cc2C1,–,inactive
O=C1CCCCCN1,–,inactive
Nc1cccc(N)c1,–,inactive
Fc1ccccc1[C@@H](F)COC1CCC(Nc2ncnc3[nH]ncc23)CC1 (stereo not given in full),–,inactive
CCn1nc(Cc2ccccc2)cc1C1CCN(C[C@H]2C[C@H](N(C)[C@@H](C(=O)O)C(C)C)C[C@@H]2c2cccc(F)c2)CC1,–,inactive
C=CC(=C)CCC=C(C)C,–,inactive
CC(C)(O)c1coc(S(=O)(=O)NC(=O)Nc2c3c(cc4c2CCC4)CCC3)c1,–,inactive
CC(=O)OCCC(C)C,–,inactive
O=C1OC(=O)C2C3C=CC(C3)C12 (stereo not given),–,inactive
O=C(O)c1cccc(Oc2ccccc2)c1,–,inactive
CCCCCCCCCCCCCCCO,–,inactive
O=C(CCCCCCCCc1cccnc1)N1CCC(C=C(c2ccccc2)c2ccccc2)CC1,16.9 µM (active),–
COC(=O)c1ccccc1O,–,inactive
CCC(C)(C)C(=O)O[C@H]1C[C@@H](C)C=C2C=C[C@H](C)[C@H](CC[C@@H]3C[C@@H](O)CC(=O)O3)[C@H]21,34.9 µM (active),–
O=c1n(CC2CO2)c(=O)n(CC2CO2)c(=O)n1CC1CO1 (stereo not given),–,inactive
O=C(O)c1cccc(N(Cc2cccnc2)c2ccc(OC(F)F)c(OC(F)F)c2)c1,–,inactive
C1=CCCC=CCCC=CCC1,–,inactive
O=C(O)c1cc(N=Nc2ccc(S(=O)(=O)Nc3ccccn3)cc2)ccc1O,–,inactive
CCOc1cccc(-n2cc(C(=O)N3CCN(c4cc(C(=O)O)c5ccccc5c4)CC3)nc2-c2ccc(C)cc2)c1,30.1 µM (active),–
CC(C)CCO,–,inactive
CC(=O)OC[C@H]1O[C@@](COC(C)=O)(O[C@H]2O[C@H](COC(C)=O)[C@@H](OC(C)=O)[C@H](OC(C)=O)[C@H]2OC(C)=O)[C@@H](OC(C)=O)[C@@H]1OC(C)=O,–,inactive
NC(=O)NO,–,inactive
COc1ccc(/C=C/S(=O)(=O)NC(=O)c2ccc(C)cc2Cl)cc1,8.09 µM (active),–
Nc1ccc(Nc2ccccc2)cc1,–,inactive
CN(C)c1ccc(Cc2ccc(N(C)C)cc2)cc1,–,inactive
Cc1ccc(C)c(O)c1,–,inactive
